# ClpP mod: qHTS Assay for Activators of ClpP; Potency, µM (doses to about 57.5 µM), for inactives: at the highest dose activity change, negative = active; ATP-dependent Clp protease proteolytic subunit (Bacillus subtilis (strain 168)), P80244; 340,000 tested, 1.9% active; purified B. subtilis ClpP, FRET peptide cleavage, 20 min; active = well fitted falling curve with a large enough effect; inconclusive = small, poorly fitted or top-dose-only effect; inactive = no such curve, though single readings can be large or run the other way; note: potency is the fitted concentration of half-maximal effect; the source files actives as falling curves though it sought activators and does not explain the sign; nearly all actives have a fitted effect of over 65% in size
# Target sequence (P80244 whole entry, looked up): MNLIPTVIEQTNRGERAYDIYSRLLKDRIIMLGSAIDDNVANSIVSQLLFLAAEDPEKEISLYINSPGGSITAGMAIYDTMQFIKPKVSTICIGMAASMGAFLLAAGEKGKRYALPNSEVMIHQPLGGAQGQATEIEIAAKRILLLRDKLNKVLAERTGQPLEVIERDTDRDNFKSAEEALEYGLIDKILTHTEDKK
#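 Purified B. subtilis ClpP, 10 microg/mL final in Tris/HCl pH8 with KCl, BSA, glycerol and Tween-20, cleaved an Abz/nitrotyrosine-quenched decapeptide. Fluorescence (ex 320, em 430) was read at 0 and 20 min at room temperature. Delta was normalized to 5.8 microM ADEP and DMSO/no-enzyme controls.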
# TDP1 cell noCPT: qHTS for Inhibitors of human tyrosyl-DNA phosphodiesterase 1 (TDP1): qHTS in cells in absence of CPT | DT40 Tdp1-/- hTDP1 cells, no CPT, ATP luminescence, 48 h | Potency, µM (doses to about 46.2 µM), without a hit: top-dose activity change, negative = growth inhibition, hits mostly inhibitors | 420,000 tested, 15% active | AID 686978, 2013; note: potency is the fitted concentration of half-maximal effect; % is set by controls: 0 for no effect and ±100 for the full control effect; nearly all actives have a fitted effect of over 55% in size
#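 A cellular qHTS used chicken DT40 cells lacking endogenous Tdp1 but carrying stably transfected human TDP1. Compounds were applied without camptothecin, and cell growth kinetics were judged by ATP-dependent luminescence after ≥48 hr.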
# DRD3 agonist: D3 dopamine receptor (human) agonism; P35462; D3R DiscoveRx beta-arrestin cells, luminescence, 90 min; max activation, %; 410,000 tested, 0.58% active; AID 652048; in the data active = max activation above about 30%; note: 0% is about no effect
# Target sequence (P35462 whole entry, looked up): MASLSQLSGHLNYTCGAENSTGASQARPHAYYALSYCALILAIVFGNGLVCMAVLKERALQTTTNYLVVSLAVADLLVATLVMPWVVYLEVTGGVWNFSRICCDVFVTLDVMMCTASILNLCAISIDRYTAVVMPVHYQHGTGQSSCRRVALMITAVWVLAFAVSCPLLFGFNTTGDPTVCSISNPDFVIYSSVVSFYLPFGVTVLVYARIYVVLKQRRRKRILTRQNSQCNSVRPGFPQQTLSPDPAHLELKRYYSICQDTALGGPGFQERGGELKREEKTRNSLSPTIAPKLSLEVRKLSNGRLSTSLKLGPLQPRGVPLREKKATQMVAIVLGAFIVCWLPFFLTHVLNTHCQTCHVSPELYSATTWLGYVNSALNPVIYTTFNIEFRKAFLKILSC
#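 Agonist-mode cell screen: cells plated at 1500/well and incubated overnight at 37 °C, then exposed to library compounds for 90 min at 37 °C. Detection reagent was added for 30–60 min at room temperature, and luminescence was read.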
# TDP1 cell CPT: DT40-hTDP1 cell growth loss with CPT | 420,000 tested, 12% active | Potency, µM (doses to about 46.2 µM), for the others: at the top dose activity change, negative = growth inhibition, actives largely listed as inhibitors | chicken DT40 Tdp1-/-;hTDP1 cells + 20 nM CPT, ATP luminescence, 48 h; note: potency is the fitted concentration of half-maximal effect; % is set by controls: 0 for no effect and ±100 for the full control effect; nearly all actives have a fitted effect of over 55% in size
#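 Chicken DT40 Tdp1-/- cells complemented with human TDP1, 400 cells/well, exposed to compounds plus 20 nM camptothecin for at least 48 h at 37 C; viability read as ATP content by CellTiter-Glo luminescence.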
# DRD3 antagonist: antagonists of human D3 dopamine receptor; P35462; D3R cells, DiscoveRx beta-arrestin luminescence, antagonist mode; active compounds read low; max response, negative = inhibition, %; 360,000 tested, 2.5% active; AID 652054; in the data active = max response below about -50%; inconclusive = no clear call, values can overlap the other calls; note: % is set by controls: 0 for no effect and ±100 for the full control effect
#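 Cells plated overnight at 1500 cells/well, then exposed to library compounds with dopamine controls for 90 minutes at 37 degrees C. DiscoveRx reagent added for 30–60 minutes at room temperature; luminescence read, quantitative HTS format.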
# IL1B secr inh: inhibitors of inflammasome signaling (IL-1 beta secretion). THP-1 LPS/ATP IL-1B secretion, AlphaLISA, 16 h; active compounds read low. activity change, % at 57.5 µM. 360,000 tested, 4.7% active. AID 743279; in the data active = activity change below about -50%; inconclusive = mostly about -30% to -49%; note: % is set by controls: 0 for no effect and ±100 for the full control effect
#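 Secreted IL-1B measured by AlphaLISA bead assay after 16 h compound exposure of THP-1 cells; compounds (final up to 57.5 uM) added 1 h before LPS (250 ng/mL) and ATP (1.25 mM) stimulation; lower signal means less secretion.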
# * hit, by the source's call; ? = inconclusive; · = not tested or not shown; ! = not confirmed by another sample. Hits are enriched below; roughly 21% of the tested compounds scored in any of these assays. Unless noted, calls come from the whole dose curve; as a rule, active = well fitted inhibition curve with a large enough effect; inconclusive = small, poorly fitted or top-dose-only effect; inactive = flat fitted curve, though single readings scatter.
SMILES,ClpP mod,TDP1 cell noCPT,DRD3 agonist,TDP1 cell CPT,DRD3 antagonist,IL1B secr inh
CC(C(=O)N1CCOCC1)c1ccccc1 (configuration not stated),1.2%,-9.2%,-7.5,-1.8%,-27.3,-1.1
COc1ccc(C2C(=O)N(C3CCCCC3)CC(=O)N2CCc2ccc(C)cc2)cc1OC (configuration not stated),1.0%,?,-16.6,?,·,·
COC(=O)[C@]12CCCCC=C1N(Cc1ccco1)C(=O)[C@H](CC(=O)NCc1cccs1)C2,0.5%,23.1µM*,-10.1,?,0.0,3.1
COC(=O)[C@@]12CCCCN1[C@H](c1ccc(SC3CCCCC3)c(OC)c1)[C@@H]1C(=O)N(C)C(=O)[C@@H]12,2.7%,?,-4.4,?,23.4,-24.8
CCOc1ccc(/C=C2\SC(N3CCCCC3)=NC2=O)cc1,-4.2%,2.91µM*,-3.2,6.51µM*,-22.2,10.6
COc1ccc(NC(=O)C2Cc3c(-c4ccccc4)ccnc3O2)cc1OC (configuration not stated),-3.2%,4.61µM*,-21.4,?,-7.5,?
CCOC(=O)[C@]12CCC=C1N(CCC1=CCCCC1)C(=O)[C@H](CC(=O)NCc1cccc(C(F)(F)F)c1)C2,-2.0%,20.6µM*,1.6,?,40.5,-21.5
CC1=C(C(=O)Nc2ccccc2C)C(c2cccs2)n2nc(SCc3ccccc3)nc2N1 (configuration not stated),-6.1%,20.6µM*,-8.5,20.6µM*,·,·
CCc1ccc(CNC(=O)C2CCCN(c3nnc(C)c4c(C)n(-c5ccc(OC)cc5)nc34)C2)cc1 (configuration not stated),-27.8%,3.26µM*,30.6*,4.61µM*,·,·
Cc1ccc2c(=O)c(C(=O)c3cccc(Cl)c3)cn(CC(=O)NCc3ccc(F)cc3)c2n1,0.2%,?,5.2,-21.1%,·,·
COc1ccc(Cl)cc1C(=O)C1CCCN(Cc2cnc(N3CCOCC3)s2)C1 (configuration not stated),·,29.1µM*,-11.8,?,-79.1*,0.6
O=C(Oc1ccccc1)c1cccc2cccc(C(=O)Oc3ccccc3)c12,-14.4%,20.6µM*,-4.7,?,32.9,13.1
CSc1cc(-c2ccco2)oc1C(=O)c1ccco1,·,-14.1%,8.4,4.2%,24.0,-24.0
CN(CCNC(=O)c1ccc(CS(=O)(=O)c2c(Cl)cccc2Cl)o1)CCc1ccccc1,-1.3%,-26.4%,-10.2,?,?,-11.8
O=C(CCSc1ccc(Br)cc1)c1ccc(O)cc1,1.0%,4.11µM*,1.1,3.66µM*,10.5,-25.0
COc1ccccc1CNC(=O)C(=O)NCC1OCCCN1S(=O)(=O)c1cccs1 (configuration not stated),2.8%,5.7%,-0.6,-28.2%,9.0,-0.9
COc1ccc(CC(=O)Nc2nnc(-c3cccc([N+](=O)[O-])c3)s2)cc1,-2.1%,3.4%,2.4,5.2%,5.7,-17.2
Oc1ccc2ccccc2c1N=Nc1ccccn1,-1.3%,0.581µM*,-5.1,0.651µM*,-15.7,23.3
COc1ccc(CNC(=O)Nc2ccc3c(c2)c(=O)n(C)n3Cc2cc(C)cc(C)c2)cc1,4.8%,?,-2.9,20.6µM*,-17.8,12.4
Cc1cc(SCC(=O)Nc2ccc(Cl)cc2)nc2ccccc12,-3.9%,?,8.0,-16.2%,·,·
NC(=O)c1sc2nc3c(cc2c1N)CCCCCC3,·,?,-4.5,?,-21.5,-96.9*
O=C(c1cnn(Cc2ccccc2)c1)N1CCN(S(=O)(=O)/C=C/c2ccccc2)CC1,-0.5%,?,-7.3,?,0.0,?
COc1ccc(NC(=O)c2ccccc2SC)cc1OC,-0.1%,-4.0%,-10.1,-8.6%,-10.7,0.0
Cc1cc(C(=O)CN2C(=O)C(=O)N(Cc3ccco3)C2=O)c(C)n1CCc1ccc(F)cc1,-0.6%,?,0.2,20.6µM*,-8.2,36.8
COc1ccc(Cl)cc1-c1n[nH]c(=S)o1,?,-24.0%,-5.3,?,-83.8*,16.0
SMILES,ClpP mod,TDP1 cell noCPT,DRD3 agonist,TDP1 cell CPT,DRD3 antagonist,IL1B secr inh
O=C(NCc1ccco1)c1ccc2c(c1)N(Cc1ccc(F)cc1)C(=O)c1ccccc1S2=O (configuration not stated),-2.8%,16.4µM*,6.9,?,·,·
Cc1cc(/C=C(/C#N)C(=O)Nc2ccccc2)c(C)n1-c1cccnc1,12.0%,?,2.1,?,31.4,-59.5*
Cc1ccc(C(=O)N/C(=C\c2cccnc2)c2nc3ccccc3[nH]2)cc1,?,?,-18.5,?,6.3,11.9
COc1ccc(NC(=O)c2cc(-c3ccccc3)on2)cc1,1.1%,-17.2%,-0.6,-5.6%,5.7,-12.5
O=C1CCCCC1C(Nc1ccc(Cl)cc1)c1ccccc1 (configuration not stated),0.9%,-26.2%,1.7,-7.7%,16.1,-14.8
C1=C(c2ccc3c(c2)CN(Cc2cccn2-c2ncccn2)CCO3)Cc2ccccc21,·,-0.2%,·,?,·,·
COc1cc(=O)n2c(c1C(=O)N(C)Cc1nccs1)CCN(Cc1c(F)ccc(F)c1F)CC2,·,-2.4%,·,5.5%,·,·
NCCC(=O)N[C@H](Cc1cnc[nH]1)C(=O)O,·,-3.2%,·,9.0%,·,·
Cc1ccc(C(=O)N/N=C\c2ccc([N+](=O)[O-])s2)cn1,0.4%,11.6µM*,2.9,10.3µM*,-3.5,-5.1
O=C1CN(C(=O)c2c(F)cccc2Cl)C(c2ccc(F)cc2)c2cc(Br)ccc2N1 (configuration not stated),0.9%,?,6.3,?,·,·
Cc1ccc(-c2ccc(CN3C(C)C(=O)N(Cc4cn(Cc5ccco5)nn4)CCS3(=O)=O)cc2)c(C)c1 (configuration not stated),0.4%,?,6.8,?,20.4,-60.8*
C#C[C@]1(O)CC[C@H]2[C@@H]3CCc4cc(OC)ccc4[C@H]3CC[C@@]21C,4.9%,20.6µM*,30.0*!,0.237µM*,79.3,8.3
CCOC(=O)N1CCC2(CC1)OC(=O)C(C)=C2C(=O)NCc1cccc(OC)c1,1.0%,?,-7.7,-26.9%,·,·
COc1ccc(NC(=O)N(C)C[C@H]2Oc3ncc(Br)cc3C(=O)N([C@H](C)CO)C[C@@H]2C)cc1,0.2%,-2.5%,2.1,-0.5%,24.4,-6.3
O=C(CN1CCC(n2nnc3cc(F)ccc32)CC1)NNC(=O)c1ccccc1,-15.2%,-1.2%,-25.1,-12.4%,?,7.3
Cc1[nH]c2ccccc2c1C(=O)CCl,2.9%,3.66µM*,1.4,2.59µM*,-0.4,-107.3*
Cc1cc(=O)[nH]c2nnc(SCc3ccc(F)cc3)n12,-5.5%,2.2%,-12.7,4.2%,·,·

# Compound activity (PubChem)
